In PubChem BioAssay (Tox21):
Records with an inconclusive call do not appear. Activity calls are given as the source filed them. Unless noted, calls come from the whole dose curve; as a rule, active = well fitted curve in the direction sought with a large enough effect in the repeat runs; inconclusive = weak or mixed curves; inactive = no such curve, though single readings can be large; an effect the other way counts as inactive or inconclusive.

Tests used:
[1] = qHTS assay to identify small molecule agonists of the androgen receptor (AR) signaling pathway in the presence of an antagonist - cell viability counter screen (AID 1259379); note: nearly all actives have a fitted effect of over 25% in size; note: potency is the fitted concentration of half-maximal effect
How it was run: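 Each compound was tested at 15 concentrations on MDA-kb2 cells in the presence of 3.0uM nilutamide. Viability was measured by CellTiter-Fluor fluorescence after a 16 hr incubation at 37C in a CO2-free atmosphere.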

[2] = qHTS assay to identify small molecule agonists of the estrogen receptor beta (ER-beta) signaling pathway - cell viability counter screen (AID 1259380); note: nearly all actives have a fitted effect of over 30% in size; note: potency is the fitted concentration of half-maximal effect
How it was run: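 Compounds dissolved in DMSO were pin-transferred onto ER-beta-UAS-bla HEK293T cells that had settled 6 hr, and exposure ran 16 hr at 37C. Following the reporter read, CellTiter-Glo luminescence after 30 min at room temperature indicated cytotoxicity.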

[3] = qHTS assay to identify small molecule antagonists of the estrogen receptor beta (ER-beta) signaling pathway - cell viability counter screen (AID 1259382); note: nearly all actives have a fitted effect of over 55% in size; note: potency is the fitted concentration of half-maximal effect
How it was run: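 CellTiter-Glo ATP luminescence measured after the LiveBLAzer read in the same wells; ER-beta-UAS-bla HEK293T cells, 16 hr compound treatment with 1nM 17-beta-estradiol agonist at 37C, 5% CO2.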

[4] = biological target: Estrogen receptor (Homo sapiens) (UniProt P03372); test: qHTS assay to identify small molecule agonists of the estrogen receptor alpha (ER-alpha) signaling pathway in the presence of an antagonist (AID 1259383; calls by dose curve; note: top concentration of the series differs between compounds; nearly all actives have a fitted effect of over 15% in size)
How it was run: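 Luminescent ERE-luciferase reporter, VM7Luc4E2 cells (endogenous ER-alpha); 10.0nM ICI-182,780 final; 15-point compound titration; 22hr at 37C; ONE-Glo, 30min RT.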

[5] = qHTS assay to identify small molecule agonists or antagonists of the thyroid stimulating hormone receptor (TSHR) signaling pathway - wild type cell line counter screen (AID 1259384; calls by dose curve)
How it was run: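 Wild-type Hek293 cells, 800/well, 18 h at 37C, then compound with Ro20-1724 for 30 min RT. cAMP by HTRF (cAMP-d2/anti-cAMP cryptate), 1 h RT, fluorescence read. 15 concentrations, triplicates.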

[6] = biological target: Thyrotropin receptor (Homo sapiens) (UniProt P16473); test: qHTS assay to identify small molecule antagonists of the thyroid stimulating hormone receptor (TSHR) signaling pathway (AID 1259385; calls by dose curve; note: nearly all actives have a fitted effect of over 20% in size)
How it was run: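 TSHR-HEK293 cells (800/well) plated 18 h, then compounds with Ro20-1724 and TSH at 1.5 ng/mL final, 30 min at room temperature. cAMP quantified by HTRF (cAMP-d2/anti-cAMP-cryptate, 1 h); 15 concentrations in triplicate.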

[7] = qHTS assay to identify small molecule agonists of the estrogen receptor alpha (ER-alpha) signaling pathway in the presence of an antagonist - cell viability counter screen (AID 1259386);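 note: series mostly up to about 92 µM; cells exposed to compounds for 22 h at 37 °C before the viability read; nearly all actives have a fitted effect of over 30% in size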
How it was run: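 Using estrogen-depleted VM7Luc4E2 cells, the 15-concentration compound series was applied together with 10.0nM ICI-182,780 and incubated 22hr at 37C/5% CO2. Cell viability was then scored by CellTiter-Fluor.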

[8] = biological target: Progesterone receptor (Homo sapiens) (UniProt P06401); test: qHTS assay to identify small molecule agonists of the progesterone receptor (PR) signaling pathway (AID 1346784; calls by dose curve; note: nearly all actives have a fitted effect of over 30% in size)
How it was run: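 Beta-lactamase reporter read-out: after 16 hr compound treatment at 37C and a further 2 hr at room temperature with LiveBLAzer B/G FRET substrate, fluorescence was measured in PR-UAS-bla HEK 293T cells grown in 2% charcoal-stripped serum.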

[9] = biological target: Progesterone receptor (Homo sapiens) (UniProt P06401); test: qHTS assay to identify small molecule antagonists of the progesterone receptor (PR) signaling pathway (AID 1346795; active = well fitted inhibition curve with a large enough effect in the signal ratio in the repeat runs, not every such curve was filed as active; the % refers to the signal ratio; note: potency is the fitted concentration of half-maximal effect)
How it was run: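 Read-out is fluorescence from the LiveBLAzer B/G FRET substrate, cleaved by a UAS-controlled beta-lactamase in PR-UAS-bla HEK293T cells after 16 hr exposure to compound plus 1 nM promegestone (final), followed by 2 hr at room temperature.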

[10] = qHTS assay to identify small molecule antagonists of the progesterone receptor (PR) signaling pathway - cell viability counter screen (AID 1346798); note: nearly all actives have a fitted effect of over 50% in size; note: potency is the fitted concentration of half-maximal effect
How it was run: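 HEK293T PR-UAS-bla, 2% charcoal-stripped FBS; 4 hr pre-plate; cpd + R5020, 16 h 37C; LiveBLAzer read first; then CellTiter-Glo 30 min RT, luminescence.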

[11] = qHTS assay to identify small molecule antagonists of the TGF-beta/Smad signaling pathway - cell viability counter screen (AID 1346824); note: nearly all actives have a fitted effect of over 50% in size; note: potency is the fitted concentration of half-maximal effect
How it was run: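 SBE-bla HEK 293T cells, incubated overnight, then compound plus 0.25 ng/mL TGF-beta1 (stock added) for 5 hr at 37 C. Viability was read in the same wells by CellTiter-Glo luminescence after 30 min at room temperature.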

[12] = qHTS assay to identify small molecule agonists of the TGF-beta/Smad signaling pathway - cell viability counter screen (AID 1346829); note: nearly all actives have a fitted effect of over 45% in size; note: potency is the fitted concentration of half-maximal effect
How it was run: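 CellTiter-Glo luminescence readout; SBE-bla HEK 293T cells, overnight plating, compound 5 hr at 37 C/5% CO2, then bla substrate 2 hr RT, then CellTiter-Glo 30 min RT.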

[13] = qHTS assay to identify small molecule agonists of the TGF-beta/Smad signaling pathway (AID 1346859; active = well fitted activation curve with a large enough effect in the signal ratio in the repeat runs, not every such curve was filed as active; the % refers to the signal ratio; note: series mostly up to about 77 µM)
How it was run: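 SBE-bla HEK 293T, 4,000 cells/well, plated o/n; cpd in DMSO, 5 hr, 37 C/5% CO2; B/G FRET substrate 2 hr RT; ex 405, em 460/530 nm.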

[14] = biological target: Thyrotropin-releasing hormone receptor (Homo sapiens) (UniProt P34981); test: qHTS assay to identify small molecule antagonists of the thyrotropin-releasing hormone receptor (TRHR) signaling pathway (AID 1346877; active = well fitted inhibition curve with a large enough effect in the repeat runs, not every such curve was filed as active; note: series mostly up to about 51 µM)
How it was run: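 Calcium signal in dye-loaded TRHR/HEK293 cells; compounds added 5 min before TRH (1 nM final); fluorescence monitored 3 min at 1 s steps.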

[15] = biological target: Thyrotropin-releasing hormone receptor (Homo sapiens) (UniProt P34981); test: qHTS assay to identify small molecule agonists of the thyrotropin-releasing hormone receptor (TRHR) signaling pathway (AID 1346891; calls by dose curve; note: series mostly up to about 58 µM)
How it was run: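 Intracellular calcium rise, read as fluorescence every second for 3 min, served as the agonist signal in dye-loaded HEK293 cells expressing TRHR; each compound ran at 15 concentrations in triplicate.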

[16] = Human pregnane X receptor (PXR) small molecule agonists, qHTS cell viability counter screen (AID 1346977); note: nearly all actives have a fitted effect of over 50% in size; note: potency is the fitted concentration of half-maximal effect
How it was run: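 PXR-Luc HepG2, 2,000 cells/well, 5% charcoal-stripped FBS; 5hr settle; cpd 24hr, 37C/5% CO2; CellTiter-Fluor at 23hr, read 1hr later (fluorescence).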

[17] = biological target: Androgen receptor (Homo sapiens) (UniProt P10275); test: qHTS assay to identify small molecule agonists of the androgen receptor (AR) signaling pathway in the presence of an antagonist (AID 1259381; calls by dose curve; note: nearly all actives have a fitted effect of over 15% in size)
How it was run: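 Plated MDA-kb2 cells (3,000/well) were pre-incubated 5hr, given nilutamide (3.0uM final) or buffer, then dosed with compounds in DMSO at 15 concentrations. Luciferase activity was quantified by luminescence after 16hr at 37C.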

[18] = qHTS assay to identify small molecule agonists of the progesterone receptor (PR) signaling pathway - cell viability counter screen (AID 1346799; calls by dose curve; note: nearly all actives have a fitted effect of over 45% in size; note: potency is the fitted concentration of half-maximal effect)
How it was run: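 Luminescence from CellTiter-Glo, added after the beta-lactamase FRET read in the same wells, gave cytotoxicity in PR-UAS-bla HEK293T cells treated with compounds for 16 hr at 37C.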

Measured: Potency

Chain of Thyrotropin receptor (Homo sapiens) (P16473 whole entry, looked up): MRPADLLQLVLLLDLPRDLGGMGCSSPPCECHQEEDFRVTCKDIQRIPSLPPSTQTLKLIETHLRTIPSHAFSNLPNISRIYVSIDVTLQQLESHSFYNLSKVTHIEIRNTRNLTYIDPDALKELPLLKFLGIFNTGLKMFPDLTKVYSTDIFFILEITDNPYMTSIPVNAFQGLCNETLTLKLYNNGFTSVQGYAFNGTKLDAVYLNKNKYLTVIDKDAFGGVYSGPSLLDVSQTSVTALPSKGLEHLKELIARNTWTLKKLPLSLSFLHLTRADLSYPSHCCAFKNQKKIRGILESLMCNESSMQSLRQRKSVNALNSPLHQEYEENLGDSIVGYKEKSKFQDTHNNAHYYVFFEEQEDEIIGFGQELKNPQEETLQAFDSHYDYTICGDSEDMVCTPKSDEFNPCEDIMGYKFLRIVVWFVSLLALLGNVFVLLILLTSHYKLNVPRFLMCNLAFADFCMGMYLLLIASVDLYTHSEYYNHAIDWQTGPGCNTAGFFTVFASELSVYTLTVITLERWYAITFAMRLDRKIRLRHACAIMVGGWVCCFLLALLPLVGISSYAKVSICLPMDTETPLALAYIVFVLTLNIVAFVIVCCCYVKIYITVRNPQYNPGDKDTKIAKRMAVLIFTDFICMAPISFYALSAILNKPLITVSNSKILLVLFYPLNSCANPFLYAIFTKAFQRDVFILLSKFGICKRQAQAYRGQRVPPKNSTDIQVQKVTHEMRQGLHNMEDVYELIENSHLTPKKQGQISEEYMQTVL
Chain of Estrogen receptor (Homo sapiens) (P03372 whole entry, looked up): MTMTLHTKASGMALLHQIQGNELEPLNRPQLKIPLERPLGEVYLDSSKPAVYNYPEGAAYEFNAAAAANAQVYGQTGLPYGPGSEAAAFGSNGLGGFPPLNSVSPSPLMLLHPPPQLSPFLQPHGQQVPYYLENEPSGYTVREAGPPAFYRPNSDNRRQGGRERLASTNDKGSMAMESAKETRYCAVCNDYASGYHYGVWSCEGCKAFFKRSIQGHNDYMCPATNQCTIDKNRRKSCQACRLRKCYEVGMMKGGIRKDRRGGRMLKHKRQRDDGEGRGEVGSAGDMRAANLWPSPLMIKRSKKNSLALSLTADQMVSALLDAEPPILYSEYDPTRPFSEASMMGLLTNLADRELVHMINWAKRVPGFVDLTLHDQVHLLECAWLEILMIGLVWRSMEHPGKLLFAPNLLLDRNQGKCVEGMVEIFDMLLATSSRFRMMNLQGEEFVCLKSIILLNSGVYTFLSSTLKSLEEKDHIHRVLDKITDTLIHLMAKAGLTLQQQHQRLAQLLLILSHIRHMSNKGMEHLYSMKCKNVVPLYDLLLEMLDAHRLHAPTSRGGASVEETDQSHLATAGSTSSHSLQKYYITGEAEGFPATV
Chain of Thyrotropin-releasing hormone receptor (Homo sapiens) (P34981 whole entry, looked up): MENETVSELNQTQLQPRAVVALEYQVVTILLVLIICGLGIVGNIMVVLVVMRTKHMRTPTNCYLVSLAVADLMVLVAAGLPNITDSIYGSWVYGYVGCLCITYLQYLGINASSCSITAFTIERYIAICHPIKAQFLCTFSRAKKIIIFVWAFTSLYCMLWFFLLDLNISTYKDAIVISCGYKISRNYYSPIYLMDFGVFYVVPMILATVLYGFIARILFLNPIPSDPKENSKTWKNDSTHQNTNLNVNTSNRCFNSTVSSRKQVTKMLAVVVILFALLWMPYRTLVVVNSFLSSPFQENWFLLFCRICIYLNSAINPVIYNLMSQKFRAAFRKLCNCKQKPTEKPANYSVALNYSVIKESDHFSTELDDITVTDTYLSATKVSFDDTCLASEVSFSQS
Chain of Progesterone receptor (Homo sapiens) (P06401 whole entry, looked up): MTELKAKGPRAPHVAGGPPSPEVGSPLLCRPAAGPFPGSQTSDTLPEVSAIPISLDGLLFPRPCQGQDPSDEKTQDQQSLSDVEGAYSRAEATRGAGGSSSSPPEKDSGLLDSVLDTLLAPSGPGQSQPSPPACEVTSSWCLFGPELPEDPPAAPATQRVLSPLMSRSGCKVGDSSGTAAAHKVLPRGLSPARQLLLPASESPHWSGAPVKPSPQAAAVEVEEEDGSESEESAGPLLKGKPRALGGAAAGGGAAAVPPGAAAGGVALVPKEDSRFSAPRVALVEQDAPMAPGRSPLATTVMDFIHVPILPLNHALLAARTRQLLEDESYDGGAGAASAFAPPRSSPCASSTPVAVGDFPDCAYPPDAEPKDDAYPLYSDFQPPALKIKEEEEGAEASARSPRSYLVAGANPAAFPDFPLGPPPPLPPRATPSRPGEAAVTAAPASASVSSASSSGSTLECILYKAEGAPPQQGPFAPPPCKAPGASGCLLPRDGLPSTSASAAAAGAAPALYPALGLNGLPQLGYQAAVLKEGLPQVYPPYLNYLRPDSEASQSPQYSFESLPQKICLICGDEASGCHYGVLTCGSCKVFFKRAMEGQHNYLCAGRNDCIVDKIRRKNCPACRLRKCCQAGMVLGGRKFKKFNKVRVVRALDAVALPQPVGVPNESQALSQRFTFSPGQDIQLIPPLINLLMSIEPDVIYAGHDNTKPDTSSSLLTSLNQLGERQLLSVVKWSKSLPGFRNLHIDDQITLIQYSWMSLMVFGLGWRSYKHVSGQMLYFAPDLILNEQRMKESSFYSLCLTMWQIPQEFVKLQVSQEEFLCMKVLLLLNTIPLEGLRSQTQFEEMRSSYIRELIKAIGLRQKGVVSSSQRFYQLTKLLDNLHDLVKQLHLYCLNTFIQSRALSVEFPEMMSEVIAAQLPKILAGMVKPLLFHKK
Chain of Androgen receptor (Homo sapiens) (P10275 whole entry, looked up): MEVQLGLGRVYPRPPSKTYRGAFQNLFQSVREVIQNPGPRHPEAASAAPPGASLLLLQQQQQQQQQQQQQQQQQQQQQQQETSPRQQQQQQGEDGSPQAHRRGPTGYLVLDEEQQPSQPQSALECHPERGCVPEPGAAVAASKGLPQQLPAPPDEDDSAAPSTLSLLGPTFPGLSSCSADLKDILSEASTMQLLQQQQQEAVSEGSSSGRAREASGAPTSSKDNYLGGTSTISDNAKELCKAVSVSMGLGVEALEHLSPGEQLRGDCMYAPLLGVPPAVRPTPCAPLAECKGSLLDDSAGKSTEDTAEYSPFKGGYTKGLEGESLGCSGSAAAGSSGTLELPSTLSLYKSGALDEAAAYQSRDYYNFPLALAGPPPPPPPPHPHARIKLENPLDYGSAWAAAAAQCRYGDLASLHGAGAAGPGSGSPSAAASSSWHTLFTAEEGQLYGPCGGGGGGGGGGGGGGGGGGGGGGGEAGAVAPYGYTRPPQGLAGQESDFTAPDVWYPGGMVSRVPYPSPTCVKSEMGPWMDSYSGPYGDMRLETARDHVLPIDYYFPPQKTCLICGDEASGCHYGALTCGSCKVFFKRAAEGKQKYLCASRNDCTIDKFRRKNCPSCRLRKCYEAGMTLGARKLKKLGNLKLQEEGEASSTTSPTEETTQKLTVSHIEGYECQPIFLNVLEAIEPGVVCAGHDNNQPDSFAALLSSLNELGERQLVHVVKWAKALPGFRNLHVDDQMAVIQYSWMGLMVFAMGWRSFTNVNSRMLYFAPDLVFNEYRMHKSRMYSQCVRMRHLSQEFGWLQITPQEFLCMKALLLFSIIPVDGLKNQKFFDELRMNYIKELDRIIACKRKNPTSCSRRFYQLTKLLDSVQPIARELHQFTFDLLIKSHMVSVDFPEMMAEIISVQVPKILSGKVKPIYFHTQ

OCCC(O)CO (stereo not given)
not listed: [17] | [18]
inactive: all other assays above

COc1cc(C=C2CCC/C(=C\c3ccc(O)c(OC)c3)C2=O)ccc1O
active: [1] 26.6 µM | [2] 33.5 µM | [9] 6.68 µM | [16] 29.8 µM
inactive: [17] | [4] | [5] | [11] | [13] | [14] | [15]

CCC1CCCCC1
not listed: [4] | [16] | [18]
inactive: all other assays above

CCCCCCCC(=O)OCC
not listed: [3] | [12] | [16]
inactive: all other assays above

O=C(O)Cc1ccc(OCCNC[C@H](O)c2ccccc2)cc1
not listed: [7] | [9] | [10] | [14] | [15] | [18]
inactive: all other assays above

CC(COC(=O)c1ccccc1)OC(=O)c1ccccc1 (stereo not given)
not listed: [10] | [14] | [15] | [17]
inactive: all other assays above

c1cc(OCC2CO2)cc(OCC2CO2)c1 (stereo not given)
active: [16] 60.6 µM
not listed: [7] | [8] | [9] | [10] | [13] | [14] | [18]
inactive: all other assays above

CCN(CC)c1cccc(C)c1
not listed: [10] | [17] | [18]
inactive: all other assays above

CC=O
active: [1] 1.28 µM | [2] 57 µM | [3] 57 µM | [10] 32 µM | [18] 45.3 µM | [11] 25.7 µM | [12] 28.8 µM | [16] 5.7 µM
inactive: [4] | [5] | [6]
